Screening results from PubChem BioAssay.
D1 PAM = potentiators of human D1 dopamine receptor; P21728; HEK293 TREx D1 cells, calcium flux, dopamine EC20 potentiation; potentiation, % at 10 µM; AID 504651; hit rate 0.036% among 360,000; in the data active means potentiation above about 30%; further: 0% is about no effect
DRD3 antagonist = antagonists of human D3 dopamine receptor; P35462; D3R cells, DiscoveRx beta-arrestin luminescence, antagonist mode; stronger effect = lower value; max response, negative = inhibition, %; hit rate 2.5% among 360,000; AID 652054; in the data active means max response below about -50%; inconclusive means no clear call, values can overlap the other calls; further: on the % scale 0 is the no-effect control and ±100 the full control effect
Target sequence (P35462 whole entry, looked up): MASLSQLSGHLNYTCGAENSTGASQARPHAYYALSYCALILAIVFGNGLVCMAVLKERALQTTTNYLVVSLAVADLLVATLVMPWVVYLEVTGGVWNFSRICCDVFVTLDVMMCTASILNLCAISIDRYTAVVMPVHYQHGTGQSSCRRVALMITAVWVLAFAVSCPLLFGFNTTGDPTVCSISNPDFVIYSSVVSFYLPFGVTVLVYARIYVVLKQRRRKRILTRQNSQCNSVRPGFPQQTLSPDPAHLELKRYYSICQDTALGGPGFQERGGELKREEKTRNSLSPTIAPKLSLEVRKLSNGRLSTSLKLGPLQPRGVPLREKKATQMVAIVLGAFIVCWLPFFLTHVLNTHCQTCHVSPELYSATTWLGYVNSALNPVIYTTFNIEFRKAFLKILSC
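Cells plated overnight at 1500 cells/well, then exposed to library compounds with dopamine controls for 90 minutes at 37 degrees C. DiscoveRx reagent added for 30–60 minutes at room temperature; luminescence read, quantitative HTS format.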
DRD3 agonist = agonists of human D3 dopamine receptor. P35462. D3R DiscoveRx beta-arrestin cells, luminescence, 90 min. max activation, %. hit rate 0.58% among 410,000; in the data active means max activation above about 30%; further: 0% is about no effect
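Agonist-mode cell screen: cells plated at 1500/well and incubated overnight at 37 °C, then exposed to library compounds for 90 min at 37 °C. Detection reagent was added for 30–60 min at room temperature, and luminescence was read.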
D1 antag = blocks dopamine activation of the human D1 receptor; activity change, negative = inhibition, % at 10 µM; HEK293 TREx D1 cells, calcium flux, dopamine EC80; stronger effect = lower value; hit rate 3.2% among 360,000; P21728; AID 504652; in the data active means activity change below about -30%; further: on the % scale 0 is the no-effect control and ±100 the full control effect
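Allosteric or orthosteric antagonism assessed as attenuation of the calcium response to EC80 dopamine, added 180 s after compound, in induced HEK293 Trex D1 cells loaded with no-wash calcium dye.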
D1 ag = activates the human D1 dopamine receptor; hit rate 1% among 360,000; P21728; HEK293 T-REx D1 cells, calcium flux, agonist mode; activation, % at 2 µM; in the data active means activation above about 30%; further: 0% is about no effect
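Tetracycline-induced HEK293 TREx D1 cells, force-coupled to calcium signalling, were dye-loaded with a no-wash calcium kit. Compound was pin-added after a 10 s baseline. Fluorescence was read kinetically at 1 cycle/s for 180 s, with calcium rises flagged as agonism.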
Numbers without * were called inactive; ? = inconclusive; . = not tested or not shown; ! = a repeat was not active. Compounds with a hit are over-represented: about 6% of the library has one in this group of screens.

SMILES | D1 PAM | DRD3 antagonist | DRD3 agonist | D1 antag | D1 ag
CCc1cnc2c(c1SCC(=O)Nc1ccc(Cl)cc1)c(=O)n(C)c(=O)n2C | -1 | . | -3 | . | 1
O=C(C1CCC(CNS(=O)(=O)c2cccc3nsnc23)CC1)N1CC=C(c2ccccc2)CC1 (centres undefined) | -5 | 179 | 60* | 2 | 8
CCN(CCCNC(=O)c1nn(C)c2c1CS(=O)(=O)c1ccccc1-2)Cc1ccccc1 | -1 | -56* | -22 | -22 | 0
O=C(COC(=O)c1ccccc1)NC1CCCC1 | -7 | -4 | 1 | -19 | 4
COc1cc(O)ccc1C1CC(=O)Nc2c1c(=O)nc(SCc1ccccc1C)n2C (centres undefined) | 2 | . | -9 | -1 | -2
CC1Nc2ncnc(N3CCc4ccccc4C3)c2N(Cc2ccc(Br)cc2)C1=O (centres undefined) | -4 | -55*! | -17 | 2 | 0
CCCCCCCCc1nc(=S)[nH][nH]1 | -8 | -67* | -2 | 3 | 0
COc1cc(OC)cc(-c2nc3nc(C)c(CCC(=O)Nc4ccc(F)cc4F)c(C)n3n2)c1 | -3 | . | 0 | 2 | 1
CN(C(=O)c1cccc(NC(=O)Cc2cccc([N+](=O)[O-])c2)c1)C1CCCC1 | . | -75* | -19 | . | .
COc1ccc(C(CNC(=O)c2oc3cc(Br)ccc3c2C)N2CCCCC2)cc1 (centres undefined) | -1 | -86* | -14 | 11 | 3
O=C(O)c1ccc(Nc2nc3ccccc3nc2NS(=O)(=O)c2cccs2)cc1 | 0 | -5 | 5 | -1 | 2
Cc1c(CN(C)CCc2ccccc2)c(=O)n(-c2ccccc2)n1C | -5 | -77* | -29 | 12 | 2
CCOc1ccc(-c2nnc(NC(=O)CCCOc3cccc(C)c3)o2)cc1 | 3 | 0 | 2 | -33* | 4
Cc1ccc(OCC(O)CN2CCN(c3ccccc3)CC2)cc1 (centres undefined) | -8 | -75* | 10 | 3 | 4
C[C@H](CO)N1C[C@H](C)[C@H](CN(C)Cc2cccc(O)c2)OCc2ccccc2-c2c(n(C)c3ccccc23)C1=O | . | 24 | 45* | . | .
CCOC(=O)C1CCN(S(=O)(=O)c2ccc(NC(=O)c3ccco3)cc2)CC1 | -6 | 4 | 10 | -33* | 2
Cc1cccc(N(C)S(=O)(=O)c2nnc(NC(=O)C3CCCCC3)s2)c1 | 0 | . | 10 | -9 | 4
COc1cccc(N2CCN(Cc3ncc(-c4ccccc4)o3)CC2)c1 | -5 | -56* | 4 | -10 | 4
COc1ccc(-c2nc3scc(CCNS(=O)(=O)c4cccc(C(C)=O)c4)n3n2)cc1 | -3 | . | 7 | . | 0
CCOc1ccc(-c2nc(CSCC(=O)NCc3ccc(C)cc3)c(C)o2)cc1 | -3 | . | 8 | 0 | 5
COc1cc(Cl)c(C)cc1NC(=O)c1cc(CN2CCOCC2)on1 | -3 | . | 10 | -7 | 0
COc1c(C)cccc1C(=O)Nc1cccc2ccc(C)nc12 | 2 | . | -15 | 5 | 13
CCn1c(Cc2cccs2)nnc1SCC(=O)NC1CC1 | 1 | -4 | 5 | 10 | 0
O=c1cc(CO)oc(C(Nc2ccccn2)c2ccccc2F)c1O (centres undefined) | . | -51* | -5 | . | .
COc1ccc(CNC(=O)c2nn(-c3ccccc3C)nc2CO)cc1 | -2 | . | 4 | -1 | -1
SMILES | D1 PAM | DRD3 antagonist | DRD3 agonist | D1 antag | D1 ag
Cc1ccn2c(CNCC3OCCc4ccccc43)c(C(=O)N3CCCCCC3)nc2c1 (centres undefined) | -5 | -81* | -13 | -7 | 0
Cc1ccc2[nH]nc(C(=O)N3CCCC(C(=O)c4ccc(Cl)cc4)C3)c2c1 (centres undefined) | 0 | 33 | 34* | 2 | 0
CNC(=O)C1CCC(Cn2c(=O)c3sccc3n(CC(=O)NCc3ccccc3)c2=O)CC1 (centres undefined) | -7 | . | 0 | 5 | 3
CCCOc1ccc(CNC(=O)c2cc3ccccn3n2)cc1 | 2 | . | -9 | -16 | 0
COc1ccc(C(=O)NCCc2sc(-c3cccc(F)c3)nc2C)cc1 | 1 | . | 1 | 0 | 1
CCN(C(=O)c1cc(S(=O)(=O)N2CCc3ccccc32)cn1C)c1cccc(C)c1 | -4 | . | -11 | -8 | 0
CC(C)c1cc(CN2CCN(Cc3ccc(F)c(F)c3)C(CCO)C2)[nH]n1 (centres undefined) | -6 | ? | -10 | -10 | 2
CCOC(=O)c1oc2ccccc2c1CN1CCN(C(=O)c2ccccc2)CC1 | 3 | 20 | 4 | -12 | 2
CC(=O)Nc1ccc(S(=O)(=O)Nc2cccc(-c3ccc(N4CCC(C)CC4)nn3)c2)cc1 | -2 | . | -6 | 14 | 1
O=C(NCCc1ccccc1)c1nnc(Cc2cccc(F)c2)o1 | 0 | . | -11 | 5 | 38*
O=C(N/N=C/c1ccc(N2CCOCC2)cc1)c1ccc(O)cc1 | -5 | 0 | -6 | -55* | 2
C=CCNc1nc(-c2ccccc2)nc(-n2ccnc2)n1 | -10 | -5 | 1 | -4 | 0
O=C(O)CCCN1C(=O)/C(=C/c2ccc(-c3nc4ccccc4s3)o2)SC1=S | 11 | -82* | -1 | 56 | 53*
O=[N+]([O-])c1ccc2[nH]ncc2c1 | -9 | 11 | 0 | -44* | 4
COc1ccc(-c2csc(N3CCN(c4cc(C)nc5ccccc45)CC3)n2)cc1OC | -1 | 76 | 32* | 8 | 0
CC(=O)Nc1ccc(S(=O)(=O)Nc2ccc(S(=O)(=O)Nc3nc(C)cc(C)n3)cc2)cc1 | -1 | 1 | -13 | -20 | 4
Cc1ccc(C)c(-c2cc(C(=O)Nc3sc(C)c(C)c3C(N)=O)c3ccccc3n2)c1 | 1 | 15 | 46* | 5 | 4
COc1ccccc1CNC(=O)c1cnn(-c2ccc(F)cc2F)c1C1CCN(C(=O)OC(C)(C)C)CC1 | -8 | . | 0 | -59* | 0
O=[N+]([O-])c1cccc(/C=C/c2nc(C=Nc3ccccc3)c(O)o2)c1 | -2 | 31 | 31* | -6 | 7
CC1=CC(C)(C(Cl)(Cl)Cl)C(C)=CC1=NO (centres undefined) | . | -55* | -10 | . | .
Cc1ccc(-c2nn3c(=O)cc(CN4CCN(C(=O)Nc5cc(Cl)ccc5C)CC4)nc3s2)cc1 | 0 | . | 2 | -2 | 1
Cc1cc(C)cc(NC(=O)CN2C(=O)c3ccccc3Sc3ccc(C(=O)N4CCCC4)cc32)c1 | 1 | . | 4 | 11 | 3
Cc1cccc(NC(=O)c2nc[nH]c2C(=O)N[C@@H](CC(C)C)C(=O)OCc2ccccc2)c1 | -3 | -2 | 0 | -10 | 6
CC(=O)N1CCc2cc(S(=O)(=O)N3CCN(c4ccc(C)cc4)C(C)C3)ccc21 (centres undefined) | -1 | . | -13 | -1 | 3
CN1CCN(c2oc(-c3ccccc3Cl)nc2S(=O)(=O)c2ccccc2)CC1 | -3 | -79* | -7 | -17 | -1
Fc1ccc(-c2csc3ncnc(N4CCc5ccccc5C4)c23)cc1 | 7 | 43 | 46* | 19 | 5
COc1cccc(C(C)NC(=S)NCc2ccc(F)cc2)c1 (centres undefined) | -1 | -5 | -8 | -3 | 16
